# Rows were chosen to be rich in hits. Some 4.2% of all compounds tested hit in one or more screens of this group.
# PLK1 PBD block = PLK1 (human) polo-box domain binding inhibition; Plk1 PBD binding of FITC phosphopeptide, fluorescence polarization; Potency, µM, for inactives: max response, negative = inhibition, actives largely listed as inhibitors; P53350; 2.8% of 360,000 active; AID 720504; also: series mostly up to about 57 µM; nearly all actives have a fitted effect of over 65% in size
# 12-LOX inh = blocks human arachidonate 12S-lipoxygenase; P18054; purified 12hLO, xylenol orange hydroperoxide absorbance; Potency, µM (top dose mostly 108 µM), without a hit: at the highest dose activity change, negative = inhibition, actives largely listed as inhibitors; 1.1% of 580,000 active; AID 1671190
# Target sequence (P18054 whole entry, looked up): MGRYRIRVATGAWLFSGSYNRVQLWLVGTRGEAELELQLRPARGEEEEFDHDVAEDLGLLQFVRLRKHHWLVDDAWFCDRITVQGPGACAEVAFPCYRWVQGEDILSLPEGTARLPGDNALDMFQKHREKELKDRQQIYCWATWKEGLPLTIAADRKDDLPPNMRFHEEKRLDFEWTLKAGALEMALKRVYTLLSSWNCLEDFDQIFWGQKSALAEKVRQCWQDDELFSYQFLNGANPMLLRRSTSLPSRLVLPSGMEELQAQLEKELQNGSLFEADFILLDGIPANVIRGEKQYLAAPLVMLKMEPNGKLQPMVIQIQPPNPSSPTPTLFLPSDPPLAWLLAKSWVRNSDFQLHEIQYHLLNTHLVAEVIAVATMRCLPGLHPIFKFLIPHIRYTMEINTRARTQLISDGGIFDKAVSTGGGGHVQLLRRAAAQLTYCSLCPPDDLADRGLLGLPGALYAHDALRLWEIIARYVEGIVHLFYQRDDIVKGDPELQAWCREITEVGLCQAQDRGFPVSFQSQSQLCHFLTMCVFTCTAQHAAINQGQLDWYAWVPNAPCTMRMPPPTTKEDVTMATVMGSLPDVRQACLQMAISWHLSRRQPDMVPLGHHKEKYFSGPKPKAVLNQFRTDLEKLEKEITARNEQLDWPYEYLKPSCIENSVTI
#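 Purified human 12hLO at 150 nM in 25 mM Hepes, 0.01% Triton X-100, pH 7.0, preincubated 15 min at room temperature with compound. Reaction started with 40 uM arachidonic acid, 30 min at room temperature. Hydroperoxide measured by Fe-xylenol orange, 573/405 nm absorbance ratio.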
# VDR inh = blocks the human vitamin D receptor. P11473. VDR-SRC2-3 peptide fluorescence polarization, 2 h. Potency, µM, for inactives: max response, negative = inhibition, usual class: inhibitors. 0.93% of 400,000 active. AID 504847
#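 Inhibition of the VDR/SRC2-3 peptide interaction is quantified by fluorescence polarization. Compounds (23 nl, pintool) incubate with the reagents for 2 hours at ambient room temperature.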
# Sfp PPTase inh = blocks B. subtilis Sfp PPTase activity | Q9F4F7 | Biochemical Sfp PPTase activity, qHTS | Potency, µM, for the others: largest response in the series, negative = inhibition, actives largely listed as inhibitors | 3.5% of 310,000 active | AID 1490;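 also: the enzyme is Sfp with the accession as filed and its product quenches rhodamine fluorescence; 0% = enzyme reaction without inhibitor and -100% = no enzyme wells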
#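 With Hepes-Na pH 7.6 buffer containing 10 mM MgCl2, Sfp (15 nM) modified BHQ-2-YbbR (12.5 uM) using rhodamine-CoA (5 uM). Two reads 30 minutes apart at 525/598 nm yielded each well's rate.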
# Starred values were filed as active, the others as inactive; ? = inconclusive; · = no result shown; ! = not confirmed by another sample; [ ] = another dose, or the depositor's remark. Calls follow the shape of the dose curve; as a rule, active = well fitted curve in the direction sought with a large enough effect; inconclusive = small, poorly fitted or top-dose-only effect, or another doubt; inactive = no such curve, though single readings can be large; an effect the other way counts as inactive or inconclusive. Unless noted, % is scaled to controls: 0 for no effect and ±100 for the full control effect; potency is read from the fitted curve at half-maximal effect.
SMILES,PLK1 PBD block,12-LOX inh,VDR inh,Sfp PPTase inh
CCOC(=O)c1ccc(NCc2ccc3c(c2)OCO3)cc1,0%,0%,-8%,56µM*
COc1ccc(N=C2S[C@H]3[C@H]([C@@H](O)[C@H](O)C[C@@H]3C(N)=O)N2Cc2ccc(F)cc2)cc1,·,52%,·,·
Cc1ccc(C)c(-c2cc(C(=O)O)c3cc(C)ccc3n2)c1,·,-6%,·,·
O=c1c(-c2ccco2)[n+]([O-])c2ccccc2n1OCc1c(F)cccc1F,?,?,18%,50µM*
O=C(c1ccco1)N1CCN(CCCCOc2cccc3ccccc23)CC1,4%,45µM*,-10%,?
Oc1ccc(N=Cc2ccc(-c3cccs3)s2)cc1,-3%,?,79µM*,32µM*
N#CC1=C(N)N2CCc3cc4c(cc3C2=CC12C(=O)Nc1ccccc12)OCCCO4 (centres undefined),·,-9%,·,·
COc1ccccc1NS(=O)(=O)c1cc(NC(C)=O)ccc1N1CCCCC1,9.5µM*,?,?,45µM*
CCOCCCn1c(=S)[nH]c2cc(C(=O)N3CCC(C(N)=O)CC3)ccc2c1=O,-5%,?,-13%,-24%
CN(C)CCNC(=O)C(C)(C)Oc1nn(CC2CCOCC2)c2ccccc12,·,-4%[176 µM],·,·
CCOc1cccc(C(=O)NC(=S)Nc2cccc(C)c2)c1,0%,20µM*,-9%,-7%
O=c1c(N=Nc2ccc(O)cc2)c(-c2ccccc2)[nH]n1-c1ccc([N+](=O)[O-])cc1,-16%,?,-15%,11%
CCN(CC)C(=O)N1c2ccccc2C=Cc2ccccc21,-4%,-30%,11%,0%
CN(C)NC(=S)Nc1ccc(S(=O)(=O)N2CCCCC2)cc1,-13%,15%,0%,17%
CC1=NN(c2ccccc2)C(=O)C1C(=O)c1ccc(Cl)cc1 (centres undefined),-7%,-14%,-2%,11%
S=c1[nH]c(-c2ccccc2)cn1/N=C/c1cccnc1,-8%,?,-15%,45µM*
CC1(C)CC(=O)C2=C(C1)OC1=C(C(=O)CC(C)(C)C1)C2c1ccc(O)c([N+](=O)[O-])c1,-3%,-25%,5%,8%
Cc1ccc(C(=O)O)cc1NC(=O)c1cccc(C(=O)Nc2cc(C(=O)O)ccc2C)c1,·,-2%,·,·
Cc1nc(-c2cc3ccc(OC(=O)C(C)C)cc3oc2=O)cs1,·,5%,·,·
CCCCOc1ccc2c(=O)c(-c3cc(C(=O)OC)oc3C)c(C)oc2c1,·,45µM*,·,·
CCC(=O)N1Cc2ccccc2CC2(CCCCN2CC)C1 (centres undefined),·,57%[176 µM],·,·
CC1CCN(C2CC(=O)N(c3ccccc3)C2=O)CC1 (centres undefined),-2%,2%,-7%,-14%
COC(=O)C1(CO)NC(c2cccs2)C2C(=O)N(c3ccccc3)C(=O)C21 (centres undefined),27µM*,-8%,18%,10%
O=C(NC(=S)Nc1ccc(S(=O)(=O)Nc2nccs2)cc1)c1ccccc1,-19%,?,-7%,1%
O=C(CSc1nccn(-c2ccc3c(c2)OCCO3)c1=O)Nc1ccccc1,21µM*,-4%,?,·
SMILES,PLK1 PBD block,12-LOX inh,VDR inh,Sfp PPTase inh
N#Cc1c(Cl)nsc1NN,30µM*,?,-4%,40µM*
COc1cccc(CNS(=O)(=O)c2ccc(S(=O)(=O)N3CCCC3)cc2)c1,-7%,24%,4%,10µM*
COc1ccc(CN2CCN(Cc3ccc(Br)cc3)CC2)c(OC)c1OC,-11%,?,-11%,79µM*
O=C(O)c1cc(-c2ccco2)nn1-c1cccc(Cl)c1,?,35µM*,-19%,20µM*
COc1ccc(-n2c(N)c(C(=O)NCc3ccco3)c3nc4ccccc4nc32)cc1,-2%,-16%,-21%,25µM*
O=C(/C(Cl)=C/Nc1ccccn1)C(F)(F)F,·,-9%,·,·
Cc1ccc(/C=N/Nc2cccc3cccnc23)c(O)c1,1%,-23%,-17%,45µM*
COc1ccc(Cc2nnc(NCCO)[nH]c2=O)cc1OC,6µM*,-4%,?,11%
COc1cc(C(=S)N2CCOCC2)cc(OC)c1OC(=O)c1ccc(F)cc1,12µM*,12%,?,28µM*
Cc1cccc(-c2cc3nc4c(c(NCc5ccco5)n3n2)CCCC4)c1,-7%,-3%,2%,50µM*
Cc1ccc(N=C2NC(=O)/C(=C/c3cccn3C)S2)cc1C,-7%,58%,-1%,14%
CN(C)c1ccc(C(=O)c2ccc(O)cc2O)cc1,-7%,?,-10%,-1%
COc1ccc(N2C(=O)C(Cl)=C(Nc3ccccc3O)C2=O)cc1,12µM*,?,-28%,45µM*
Cc1cccc(-n2c(=S)[nH]c3sc4c(c3c2=O)CCc2ccccc2-4)c1,3µM*,16µM*,?,6%
Cc1cccc(N2CCN(c3ccc4cc(S(=O)(=O)N5CCC(C)CC5)ccc4n3)CC2)c1C,·,50µM*,12%,·
O=C(Nc1cc(Cl)cc(Cl)c1)C(NCCO)c1ccccc1 (centres undefined),-3%,?,3%,35µM*
CCN(CC)C(=O)C[n+]1cccc(/C=N/O)c1,-11%,-1%,-5%,5%
CC1Cc2cc(S(=O)(=O)N3CCN(c4ccc(Cl)cc4)CC3)ccc2N1C(=O)C1CC1 (centres undefined),3%,-6%,-8%,14%
O=C(O)c1ccccc1C(=O)N1CCN(c2cccc(Cl)c2)CC1,-11%,0%,4%,-13%
Cc1ccc(/C=C/C2=Cc3c(sc(NC(=O)CSc4n[nH]c(N)n4)c3C#N)C(C)(C)C2)o1,·,·,·,2.5µM*
O=C(CSc1nccn1Cc1ccc(F)cc1)NC1CCCCC1,4%,2%,·,·
Cc1ccc(/C=N/Nc2nncc(-c3ccccc3)n2)o1,5%,-6%,4%,-9%
O=C(Nc1cccnc1)c1cc(-c2cccc(Cl)c2)on1,24µM*,-4%,79µM*!,4%
CCCN1CCC(=O)N([C@H](CSc2ccc(Br)cc2)Cc2ccccc2)CC1,-10%,0%,3%,?
COc1ccc(S(=O)(=O)NCCSCc2ccco2)cc1,-15%,?,-5%,-25%
SMILES,PLK1 PBD block,12-LOX inh,VDR inh,Sfp PPTase inh
CCn1cc(C(=O)Nc2ccccc2C(=O)OC)cn1,4%,193%,-14%,·
CCOc1ccc(CNCCCSc2ncccn2)cc1,3%,2%,-4%,1%
Clc1cccc(-c2nn3c(COc4ccccc4)nnc3s2)c1,·,·,·,12%
Cc1ccc2[nH]c(=O)c(C(c3nnnn3CC3CCCO3)N3CCOCC3)cc2c1 (centres undefined),-17%,-11%,-3%,-9%
Fc1cccc(Cl)c1/C=N/n1c(-c2cccnc2)n[nH]c1=S,17µM*,?,-18%,12%
Cc1ccc(NS(=O)(=O)c2ccc(NC(=O)CSc3ccc(Cl)cc3)cc2)c(C)c1,-14%,32µM*,6%,17%
Cc1c(C(=O)O)oc2ccc(S(=O)(=O)N3CC(C)CC(C)C3)cc12 (centres undefined),-5%,-5%,111%,11%
O=C(O)c1nn(-c2cccc(Cl)c2)c(=O)cc1O,-5%,-18%,-11%,-17%
COc1cccc(C(=O)C2CCCN(C(=O)CCc3scnc3C)C2)c1 (centres undefined),-4%,9%,-3%,-6%

# Compound activity as filed in PubChem BioAssay.
